Measurements from PubChem BioAssay (NCI).
This is part of a sample that, as a whole, favours compounds with a hit. Of some 83,000 tested, about 20% had one in any assay.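 Growth was measured after 48 h exposure to one concentration of compound in 96-well plates. Values under 10 count as active.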 Calls of active or inactive are those of the source.

Columns and labels:
Experiment in all cases: NCI-60 one-dose screen, 48 h (100 = growth as untreated, 0 = no growth, -100 = all killed)
Conditions in all cases: 10 µM unless noted
T-47D breast = test system: T-47D breast
BT-549 breast = test system: BT-549 breast
MDA-MB-435 melanoma = test system: MDA-MB-435 melanoma
SW-620 colon = test system: SW-620 colon
MCF7 breast = test system: MCF7 breast
HCT-116 colon = test system: HCT-116 colon
HCC-2998 colon = test system: HCC-2998 colon
KM12 colon = test system: KM12 colon

Measured: growth

S=c1ccnc[nH]1
inactive: T-47D breast 125% | BT-549 breast 106% | MDA-MB-435 melanoma 113% | SW-620 colon 108% | MCF7 breast 107% | HCT-116 colon 96.8% | HCC-2998 colon 104% | KM12 colon 109%

CC(C)(Sc1cc(C(C)(C)C)c(O)c(C(C)(C)C)c1)Sc1cc(C(C)(C)C)c(OC(=O)CCC(=O)O)c(C(C)(C)C)c1
inactive: T-47D breast 31.4% | BT-549 breast 54.8% | MDA-MB-435 melanoma 47.2% | SW-620 colon 44.9% | MCF7 breast 35.8% | HCT-116 colon 28.3% | HCC-2998 colon 42.9% | KM12 colon 33.3%

O=Nc1ccc(NC(=O)Nc2ccc([N+](=O)[O-])cc2)cc1
inactive: T-47D breast 78.9% | BT-549 breast 98.3% | MDA-MB-435 melanoma 96.5% | SW-620 colon 97.4% | MCF7 breast 94% | HCC-2998 colon 104% | KM12 colon 90.7%

COc1ccccc1/C=C/C(=O)Nc1ccc(F)cc1
inactive: T-47D breast 75.4% | BT-549 breast 108% | MDA-MB-435 melanoma 94% | SW-620 colon 103% | MCF7 breast 64.4% | HCC-2998 colon 111% | KM12 colon 91.3%

O=C(/C=C/c1ccco1)Nc1ncc(Cc2cc(Cl)ccc2Cl)s1
inactive: T-47D breast 37.4% | BT-549 breast 17.1% | SW-620 colon 20.6% | MCF7 breast 13.3% | HCT-116 colon 16.3% | HCC-2998 colon 13.9% | KM12 colon 10.4%

COC(=O)c1sccc1-c1cc(O)c(C(=O)Nc2ccccc2)s1
inactive: T-47D breast 67.5% | BT-549 breast 116% | MDA-MB-435 melanoma 102% | SW-620 colon 109% | MCF7 breast 82% | HCC-2998 colon 109% | KM12 colon 87%

O=C(Nc1ccc(Nc2ccncc2)cc1)c1ccc(Nc2ccnc3ccc([N+](=O)[O-])cc23)cc1
inactive: T-47D breast 122% | BT-549 breast 107% | SW-620 colon 105% | MCF7 breast 91.9% | HCT-116 colon 97% | HCC-2998 colon 76.7% | KM12 colon 90.1%

Cc1ccc(S(=O)(=O)OC[C@]23CCC(C)(C)C[C@H]2C2=CC[C@@H]4[C@@]5(C)CCCNC(C)(C)[C@@H]5CC[C@@]4(C)[C@]2(C)CC3)cc1
inactive: BT-549 breast 88.2% | MCF7 breast 23.8%
active: T-47D breast 1.19% | SW-620 colon -71.3% | HCT-116 colon -83% | HCC-2998 colon -12.3% | KM12 colon -1.94%

CN(C)CCCC1(c2ccc(F)cc2)OCc2cc(-c3csc4ccccc34)ccc21 (stereo not given)
inactive: T-47D breast 26.4% | BT-549 breast 84.2%
active: MDA-MB-435 melanoma -91.4% | SW-620 colon -82.4% | MCF7 breast -62.5% | HCC-2998 colon -82.9% | KM12 colon -83.2%

O=c1cc(CNc2cc(F)cc(F)c2)c2ccc(I)cc2[nH]1
inactive: T-47D breast 35.8% | BT-549 breast 54.8% | SW-620 colon 19.1% | MCF7 breast 21.9% | HCT-116 colon 26.4% | HCC-2998 colon 64.6% | KM12 colon 24.1%

CC(C)Cc1nc(Nc2ccccc2)[nH]c(=O)c1C#N
inactive: T-47D breast 40.8% | BT-549 breast 39% | MDA-MB-435 melanoma 70.6% | SW-620 colon 70.3% | MCF7 breast 53.4% | HCC-2998 colon 38.1% | KM12 colon 50.6%

COc1ccc(N/N=C/c2cn(-c3ccc(C(=O)O)cc3)nc2-c2cc3ccccc3oc2=O)cc1
inactive: T-47D breast 49.6% | BT-549 breast 77.8% | MDA-MB-435 melanoma 52.4% | SW-620 colon 52.9% | MCF7 breast 49% | HCC-2998 colon 41.8% | KM12 colon 48.2%

O=c1cc(-c2ccccc2)nc(SCc2nc3cc(Cl)c(Cl)cc3[nH]2)[nH]1
inactive: T-47D breast 79% | BT-549 breast 108% | SW-620 colon 104% | MCF7 breast 92.5% | HCT-116 colon 97.3% | HCC-2998 colon 102% | KM12 colon 96%

CC1(C)N=C(N)N=C(N)N1c1ccc(S(=O)(=O)Nc2nccs2)cc1
inactive: T-47D breast 95.6% | BT-549 breast 94.1% | SW-620 colon 98.2% | MCF7 breast 103% | HCT-116 colon 100% | HCC-2998 colon 113% | KM12 colon 101%

O=[N+]([O-])c1c(O)c(Cl)cc(Cl)c1Cl
inactive: T-47D breast 97.6% | BT-549 breast 106% | SW-620 colon 115% | MCF7 breast 98.8% | HCT-116 colon 100% | HCC-2998 colon 96.5% | KM12 colon 112%

Cc1nc2sc(C(=O)Nc3cccc4ccccc34)c(N)c2cc1C(=O)c1ccccc1
inactive: T-47D breast 53.7% | BT-549 breast 15.2% | SW-620 colon 21.9% | MCF7 breast 17.9% | HCT-116 colon 11.3% | HCC-2998 colon 10.3% | KM12 colon 19.1%

Cn1c2ccccc2c2c3c(c4c5cc(Br)ccc5n(C)c4c21)C(=O)N(O)C3=O
inactive: BT-549 breast 41.2% | SW-620 colon 18% | MCF7 breast 10.7% | HCC-2998 colon 57.5% | KM12 colon 34.1%
active: T-47D breast -11.2% | HCT-116 colon 4.46%

COc1cccc(CNc2c3ccccc3nc3ccccc23)c1OC
inactive: T-47D breast 47.5% | BT-549 breast 59.7% | SW-620 colon 25.4% | MCF7 breast 10.1% | HCT-116 colon 11.8% | HCC-2998 colon 38.3% | KM12 colon 52.4%

O=S(=O)(N=C1C(Cl)=C(Cl)C(=NS(=O)(=O)c2ccccc2)C(Cl)=C1Cl)c1ccccc1
inactive: T-47D breast 88.9% | BT-549 breast 86.6% | SW-620 colon 39.7% | MCF7 breast 53.8% | HCT-116 colon 25.4% | HCC-2998 colon 122% | KM12 colon 96.2%

Cc1sc2nc(NCCN)[nH]c(=O)c2c1C
inactive: T-47D breast 95% | BT-549 breast 94.3% | SW-620 colon 95.5% | MCF7 breast 89.6% | HCT-116 colon 97.8% | HCC-2998 colon 101% | KM12 colon 84.3%

CCOC(=O)c1cn2ncnc(Oc3ccc(NC(=O)NC4CC4)c(Cl)c3)c2c1C
inactive: T-47D breast 71.9% | BT-549 breast 96.1% | SW-620 colon 97.1% | MCF7 breast 90.5% | HCT-116 colon 95.1% | HCC-2998 colon 101% | KM12 colon 102%

Cc1ccc2cnc(N)c(C#Cc3cc(C(=O)Nc4ccc(CN5CCN(C)CC5)c(C(F)(F)F)c4)cnc3C)c2c1
active: SW-620 colon -77.3% | MCF7 breast -50.8% | HCT-116 colon -83.9% | KM12 colon 0.561%
inactive: T-47D breast 66.8% | BT-549 breast 16.5% | HCC-2998 colon 54%

CN(C)CCCn1c2c(c3ccncc3c1=O)C(=O)c1ccccc1-2
inactive: HCC-2998 colon 25.6%
active: T-47D breast -12.3% | BT-549 breast 3.87% | SW-620 colon -28.1% | MCF7 breast 1.65% | HCT-116 colon -18.7% | KM12 colon -12.6%

CCOc1ncc([N+](=O)[O-])c(OCC)n1
inactive: T-47D breast 106% | BT-549 breast 105% | MDA-MB-435 melanoma 124% | SW-620 colon 111% | MCF7 breast 93.8% | HCC-2998 colon 99.4% | KM12 colon 117%

COc1cc(Cc2cc(OC)c(O)c(OC)c2)cc(OC)c1O
inactive: T-47D breast 109% | BT-549 breast 87.8% | SW-620 colon 41.4% | MCF7 breast 68.1% | HCT-116 colon 85.6% | HCC-2998 colon 73.5% | KM12 colon 55.7%

Fc1ccc(/C=C/[C@@H]2C[C@@H](F)CCO2)cc1
inactive: T-47D breast 101% | BT-549 breast 100% | SW-620 colon 90.2% | MCF7 breast 91.3% | HCT-116 colon 82.2% | HCC-2998 colon 60.6% | KM12 colon 105%

O=C(Nc1ccccc1O)c1ccc(CNc2ccnc(C(F)(F)F)c2)cc1
inactive: T-47D breast 32.1% | BT-549 breast 47.4% | SW-620 colon 72.8% | MCF7 breast 50.1% | HCT-116 colon 42.2% | HCC-2998 colon 99.6% | KM12 colon 62.6%

CC[C@@H](C(=O)[C@@H](C)[C@@H](O)[C@H](C)[C@@H]1O[C@@H]([C@@H](CC)C(=O)ONC(=O)c2ccccc2O)CC[C@@H]1C)C1O[C@]2(C=CC(=O)[C@]3(CC[C@@](C)([C@H]4CC[C@](O)(CC)[C@H](C)O4)O3)O2)[C@H](C)C[C@@H]1C (stereo not given in full)
inactive: T-47D breast 12.4% | BT-549 breast 36.2% | SW-620 colon 40.8% | MCF7 breast 17.8% | HCT-116 colon 36.7% | HCC-2998 colon 58.7% | KM12 colon 51.3%

CN1CCOCCN(C)Cc2ccc3ccc(cc3c2)CN(C)CCOCCN(C)Cc2ccc3ccc(cc3c2)C1
inactive: T-47D breast 119% | BT-549 breast 93.6% | MDA-MB-435 melanoma 82.9% | SW-620 colon 22.4% | MCF7 breast 77.5% | HCC-2998 colon 100% | KM12 colon 73.7%

COc1ccc(N=C2NN=C(c3c[nH]c4ccccc34)CS2)cc1OC
active: BT-549 breast -0.386%
inactive: T-47D breast 57.5% | SW-620 colon 50.4% | MCF7 breast 42.1% | HCT-116 colon 39.1% | HCC-2998 colon 71.7% | KM12 colon 23.7%

COc1c2c(cc3c1C(=O)N[C@@H]1[C@@H](O)[C@@H](O)[C@H](O)C[C@@H]31)OCCO2
inactive: T-47D breast 84.9% | BT-549 breast 99.5% | SW-620 colon 104% | MCF7 breast 93.9% | HCT-116 colon 102% | HCC-2998 colon 106% | KM12 colon 99.1%

COc1ccc(C(O)c2cc3c(N)c(C(=O)Nc4cccc5ccccc45)sc3nc2C)cc1 (stereo not given)
active: BT-549 breast 8.08% | HCT-116 colon 6.27% | HCC-2998 colon -38.8% | KM12 colon -6.56%
inactive: T-47D breast 44.2% | SW-620 colon 18.8% | MCF7 breast 11.3%

O=C(Nc1ncc(Cc2ccccc2)s1)c1sc2ccccc2c1Cl
inactive: T-47D breast 19.3% | BT-549 breast 62.3% | SW-620 colon 20.4% | MCF7 breast 14.4% | HCT-116 colon 24.8% | HCC-2998 colon 17.6% | KM12 colon 12.5%

c1cc(OCCCCCOc2cccc(-c3nc4ccccc4[nH]3)c2)cc(-c2nc3ccccc3[nH]2)c1
inactive: T-47D breast 12.2% | SW-620 colon 12.7% | HCC-2998 colon 14.2%
active: BT-549 breast 6.65% | MCF7 breast -2.42% | HCT-116 colon 7.44% | KM12 colon 8.91%
